Molecules are shown by their SMILES. The campaign covered roughly 310,000 compounds. About 17,000 (5.5%) were called active. A call without a number means that no potency is given here. About 11% were inconclusive and are not listed. The call rests on the fitted dose curve; in most records, active means well fitted inhibition curve with a large enough effect; inconclusive means small, poorly fitted or top-dose-only effect, or effect the other way; inactive means no such curve, though single readings can be large or run the other way. Many of the other results were omitted from the sample, so actives are more common in it than they were.
Potency means the concentration at half of the fitted maximal effect.

In this experiment the target is Nuclear receptor ROR-gamma (Mus musculus) (UniProt P51450). Nature of the experiment: qHTS for inhibitors of ROR gamma transcriptional activity. Further: nearly all actives have a fitted effect of over 60% in size. As to conditions: Drosophila S2 Gal4-RORgamma UAS-luciferase reporter, 20 h; series mostly up to 53.6 µM. The method in brief: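 Using a luciferase readout, inhibitors were identified by reduced reporter activity in Drosophila cells coexpressing a copper-inducible Gal4–ROR gamma fusion and UAS-driven Photinus luciferase, incubated 20 hr after 700 uM copper sulfate.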
Nuclear receptor ROR-gamma (Mus musculus), sequence (P51450 whole entry, looked up, the tested form may be a part): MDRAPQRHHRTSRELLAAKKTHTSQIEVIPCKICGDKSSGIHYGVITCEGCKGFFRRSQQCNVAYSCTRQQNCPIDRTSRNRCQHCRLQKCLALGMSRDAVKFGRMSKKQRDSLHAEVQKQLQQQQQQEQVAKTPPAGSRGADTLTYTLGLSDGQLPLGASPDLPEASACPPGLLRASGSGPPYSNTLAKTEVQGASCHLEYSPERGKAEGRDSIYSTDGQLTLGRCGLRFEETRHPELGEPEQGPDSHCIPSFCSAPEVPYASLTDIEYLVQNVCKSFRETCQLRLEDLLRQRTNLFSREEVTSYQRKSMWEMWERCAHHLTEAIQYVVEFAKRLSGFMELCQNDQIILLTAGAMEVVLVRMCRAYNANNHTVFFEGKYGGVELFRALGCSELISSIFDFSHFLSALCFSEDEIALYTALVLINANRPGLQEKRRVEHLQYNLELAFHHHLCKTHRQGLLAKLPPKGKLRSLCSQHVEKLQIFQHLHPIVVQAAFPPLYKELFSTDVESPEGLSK
With `CCN1C(=NCC(C)C)N[C@@H](CCc2ccccc2)[C@H](C(=O)NCC(C)C)[C@H]1C`, the Potency entry is “inactive”.

In the case of `CCc1ccc2[nH]c(=O)c(Cc3ccccc3)c(O)c2c1`, the Potency entry was “inactive”. The same measure, in the same setting: the value for `C=CCSc1nnc(N2C(=O)C(O)=C(C(=O)c3ccco3)C2c2ccc(F)cc2)s1` (stereo not drawn) was “inactive”; that for `COCCN1CCn2c(nc3cc(NS(C)(=O)=O)ccc32)C1` was “inactive”; that for `O=C(Nc1nn(Cc2ccccc2F)cc1Br)c1cccs1` was “inactive”. For the compound `CCOC(=O)N1CC=C2C(C#N)=C(N)C(C#N)(C#N)[C@H](c3cccs3)[C@H]2C1`, the Potency entry is “inactive”. On to `CC(=O)NCCn1c(SCC(=O)Nc2ccc(C)cc2)nc2ccccc2c1=O`, for which the Potency result was “inactive”. Regarding `COc1cccc(/C=N/NC(=O)c2[nH]nc3c2CCc2ccccc2-3)c1O`, the Potency was 0.794 µM (active). On to `COc1ccc(/C(C)=N/NC(=O)c2ccc3nc[nH]c3c2)cc1`, for which the Potency result was “inactive”. Same read-out and setting: with `CC(C)(C)SCCNC(=O)c1cccc([N+](=O)[O-])c1` the entry was “inactive”; with `Cc1nc([N+](=O)[O-])cn1CC(=O)Nc1ccc(Cl)cc1`, “inactive”; with `CC(Oc1ccccc1[N+](=O)[O-])C(=O)N/N=C/c1ccoc1` (stereo not drawn), “inactive”. Same read-out and setting: the value for `COc1ccc(NC(=O)c2cc(-c3cc(OC)c(OC)c(OC)c3)nc3ccccc23)c(OC)c1` was “inactive”. In the case of `CCc1nc(Nc2ccc(NC(C)=O)cc2)c2oc3ccccc3c2n1`, the Potency entry was “inactive”.

For the compound `COc1ccc(-c2cc3n(n2)CCc2nc4ccccc4n2-3)cc1`, the Potency entry was “inactive”. Same read-out and setting: the value for `O=C(NCC(=O)N1CCN(c2ccccc2O)CC1)c1ccc2ccccc2c1` was “inactive”; that for `COc1ccc(OCC(=O)NNC(=O)c2ccc(-c3ccccc3)cc2)cc1` was “inactive”.

As to `CCS(=O)(=O)NCCc1ccc(OC)c(OC)c1`, the Potency is 11.2 µM (active). With `O=C(CCCCCn1c(=S)[nH]c2ccsc2c1=O)NC1CCCCC1`, the Potency is 11.2 µM (active). On the same count and under the same terms, the value for `O=C(O)C[C@@H]1NC(=O)[C@H](Cc2ccccc2)NC1=O` was “inactive”; that for `CC(=O)c1cccc(NC(=O)c2cc(C)nn2-c2ccccc2)c1` was “inactive”; that for `COc1ccc(Cl)cc1C(=O)NCC#N` was “inactive”. Same read-out and setting: the value for `COc1ccc(CNC(=O)COc2cccnc2[N+](=O)[O-])cc1` was “inactive”. Still for that read-out and setting: with `CC1(C)Cc2ccccc2-c2nc(CN3CCOCC3)[nH]c(=O)c21` the entry was “inactive”.

Consider `Cc1cc(C(F)(F)F)n2ncc(-c3ccccc3)c2n1`, for which the activity change, negative = inhibition was -12.2% [at 0.365 µM] (inactive).

Regarding `O=S(=O)(O)c1nc2ccccc2n1Cc1ccc(Cl)cc1`, the Potency entry was “inactive”. For the compound `CC1(C(=O)N/N=C/c2cc3c(cc2Br)OCO3)CC1(Br)Br` (stereo not drawn), the Potency entry was “inactive”. Consider `O=C1c2ccccc2S(=O)(=O)N1Cc1c(F)cccc1Cl`, for which the Potency entry was “inactive”. The same measure, in the same setting: the value for `O=C(O)c1ccc2c(c1)C(=O)N(NC(=O)c1ccc(O)cc1)C2=O` was 11.2 µM (active). Regarding `C=CS(=O)c1sc(Cl)c(N2CCOCC2)c1[N+](=O)[O-]` (stereo not drawn), the Potency is 4.47 µM (active).

`O=C(NCc1cccnc1)C12CC3CC(CC(C3)C1)C2`: the Potency entry is “inactive”.

In the case of `O=C(c1ccccc1F)N(Cc1ccccc1)Cc1ccccc1`, the Potency result was “inactive”. The same measure, in the same setting: the value for `COc1ccc(CSc2nnnn2-c2ccc(O)cc2)cc1F` was “inactive”; that for `Cc1ccc(OCC(=O)NCCCNC(=O)c2ccco2)cc1C` was “inactive”. Still for that read-out and setting: the value for `Cc1c(CC(=O)NCC(=O)NCC(=O)O)c(=O)oc2cc3oc4c(c3cc12)CCCC4` was “inactive”. The same measure, in the same setting: the value for `O=C(NCc1cccs1)c1ccc(CS(=O)Cc2ccccc2Cl)o1` (stereo not drawn) was “inactive”; that for `O=C1/C(=C\c2cccnc2)CN(Cc2ccccc2)C/C1=C\c1cccnc1` was 6.31 µM (active); that for `CC(/C=N/NC(=O)c1ccncc1)=C\c1ccco1` was “inactive”. With `CCOC(=O)c1ccc(NC(=O)c2nc[nH]c2C(=O)N[C@@H](CCCCNC(=O)OC(C)(C)C)C(=O)OC(C)(C)C)cc1`, the Potency is 11.2 µM (active).

As for `O=C(CCc1ccccc1F)N1CCN(c2ccccc2)CC1`, the Potency result was “inactive”.

For `COc1ccccc1C1CCN(C(=S)Nc2ccc(Br)cc2)CC1`, the Potency is 5.01 µM (active). On the same count and under the same terms, with `N#Cc1ccc(/C=C2\CCn3c2nc2cc(C(=O)O)ccc2c3=O)cc1` the entry was “inactive”. Same read-out and setting: the value for `COc1ccc(CNC(=O)Cc2ccc(-c3ccccc3)cc2)cc1OC` was “inactive”; that for `COc1ccc(Nc2cc(C)nc(-n3nc(C)cc3C)n2)cc1` was 0.501 µM (active). As for `O=C(Nc1cccc(Br)c1)c1ccc2snnc2c1`, the Potency result is “inactive”.

For `Cc1cc(C(=O)NC2CCCc3c2cnn3-c2cccc(C)c2C)c(C)o1` (stereo not drawn), the Potency result was “inactive”. On the same count and under the same terms, the value for `COC(=O)Cc1[nH]n(-c2nc3ccccc3s2)c(=O)c1C(C)=Nc1ccc(OC)cc1` was “inactive”.

As for `O=C(COC(=O)c1ccccn1)Nc1cccc2ccccc12`, the Potency entry is “inactive”.

In the case of `Cn1c(=O)n(C)c2cc(/C=N/NC(=O)c3cccc(Br)c3)ccc21`, the Potency result is “inactive”. For `Cc1c(C(=O)NCC(c2ccco2)N2CCCC2)oc2ccc(Cl)cc12` (stereo not drawn), the Potency result is “inactive”. Same read-out and setting: the value for `CC(NC(=O)Nc1ccccc1)c1ccccc1` (stereo not drawn) was “inactive”; that for `Cn1c(=O)c2sccc2n(Cc2ccc(Br)cc2)c1=O` was “inactive”. On the same count and under the same terms, the value for `c1cnc(N2CCN(c3ccc4ccccc4n3)CC2)nc1` was “inactive”; that for `O=C(CN1CCc2cc3c(cc2C1)OCCCO3)Nc1ccccc1` was “inactive”.

On to `O=C(NCc1cccc(Cl)c1)C1CCC(=O)N(C2CC2)C1` (stereo not drawn), for which the Potency result is “inactive”.

Turning to `Clc1cccc(N=C2NN=C(c3ccc4c(c3)OCCO4)CS2)c1`, the Potency result was “inactive”. On to `C=CCN1C(=NC(=O)COc2ccccc2)SC2CS(=O)(=O)CC21` (stereo not drawn), for which the Potency result was “inactive”.

Take `O=S(=O)(Oc1ccccc1C(=S)N1CCOCC1)c1ccc(Cl)cc1`: the Potency entry was “inactive”.

For `COc1cccc(-c2noc(C3CCCN(C(=O)c4ccc(F)cc4)C3)n2)c1` (stereo not drawn), the activity change, negative = inhibition is -2.97% [at 1.91 µM] (inactive). For the compound `Cc1cccn2c(=O)c(/C=C(\C#N)C(N)=O)c(N3CCCCCC3)nc12`, the Potency result was “inactive”. Same read-out and setting: with `CS(=O)(=O)c1ccc2nc(NC(=O)c3ccc(Cl)nc3)sc2c1` the entry was “inactive”; with `COc1cccc(NC(=O)C2CCCN(c3ncnc4c3nc3n4CCCCC3)C2)c1` (stereo not drawn), “inactive”; with `COc1cccc(NC(=O)CC2C(=O)NCCN2C(=S)Nc2ccc(F)cc2)c1` (stereo not drawn), “inactive”. Still for that read-out and setting: the value for `C=CCNC(=O)c1ccc2c3n(nc2c1)-c1ccc(C)cc1CO3` was 7.08 µM (active); that for `O=[N+]([O-])c1cc(C(F)(F)F)ccc1NCCc1ccncc1` was “inactive”.

Take `CCOCCCNc1nc(-c2ccccc2)nc2ccccc12`: the activity change, negative = inhibition is 24.9% [at 1.91 µM] (inactive). `O=c1[nH]c(NCCO)nnc1Cc1ccc(Cl)cc1`: the Potency result was “inactive”. On to `CC(NC(=O)c1ccc(Cl)cc1)C(=O)N1CCCCC1` (stereo not drawn), for which the Potency result was “inactive”. In the case of `O=C(Nc1ccccc1N1CCN(C(=O)c2ccccc2)CC1)c1ccco1`, the Potency entry is “inactive”. Take `CCOC(=O)N/N=C/c1cccnc1`: the Potency entry was “inactive”.

Consider `CCc1ccc(NC(=O)NC(C)c2ccc3c(c2)OCO3)cc1` (stereo not drawn), for which the Potency entry is “inactive”. The same measure, in the same setting: the value for `CN(c1ccccc1)S(=O)(=O)c1ccc(C(=O)NCCc2ccccc2)cc1` was “inactive”; that for `CC(=O)Nc1cccc(NC(=O)c2c(-c3ccccc3)noc2C)c1` was “inactive”; that for `CNC(=O)C(=O)N/N=C/c1ccccn1` was “inactive”. The same measure, in the same setting: the value for `CSc1ncccc1C(=O)NCc1ccccc1Cl` was “inactive”; that for `COc1ccc(-c2cn(-c3ccc(OC)cc3)c(=S)[nH]2)cc1` was 0.398 µM (active). Regarding `CC(C)c1ccc(N2CCN(C(=O)c3ccccc3NC(=O)/C=C(\C(=O)O)c3ccccc3)CC2)cc1`, the Potency was 3.16 µM (active). `COc1ccc(-c2noc(-c3cccc(OC)c3OC)n2)cc1OC`: the Potency result is “inactive”.

For the compound `COc1ccc(N(C(=O)c2snc(C(N)=O)c2N)C(C(=O)NC2CCCC2)c2ccco2)cc1OC` (stereo not drawn), the Potency entry is “inactive”. Still for that read-out and setting: with `COc1ccc(OC)c(S(=O)(=O)n2c([N+](=O)[O-])cnc2C)c1` the entry was “inactive”; with `COc1cc(NS(=O)(=O)c2ccc(N/C=C(\C=O)c3nc4cc(Cl)ccc4o3)cc2)nc(OC)n1`, 14.1 µM (active); with `Cc1cc(O)cc(O)c1C(=O)Cc1cnn(-c2ccccc2)c1`, 0.199 µM (active). The same measure, in the same setting: the value for `O=C(Cc1c(Cl)cccc1Cl)NC1CC1` was “inactive”; that for `Cc1csc(=NC(=O)c2ccccc2)n1CCO` was “inactive”; that for `CCOC(=O)C(C)Sc1nc2ccccc2c(=O)n1CC1CCCCC1` (stereo not drawn) was “inactive”. Still for that read-out and setting: the value for `O=C(/C=C/c1ccco1)NC(=S)N1CCCCC1` was 3.98 µM (active).

As for `CCN(C(=O)CSc1nnc(-c2ccncc2)o1)c1ccccc1`, the Potency entry was “inactive”. Same read-out and setting: the value for `COc1ccc(-n2cnc3cc(C(=O)NC4CCCC4)ccc32)cc1` was “inactive”; that for `COc1cccc(NC(=S)NC(=O)c2c(Cl)c(C)nn2C)c1` was 3.55 µM (active). As to `Cc1cccc(NC(=O)NC(=S)NC(=O)c2ccccc2)c1`, the Potency is 2.51 µM (active). Take `Cc1cc(C)nc(SCC(=O)c2ccc(Cl)cc2)n1`: the Potency result was “inactive”.

For the compound `CCOCc1nnc(NC(=O)CCS(=O)(=O)Cc2ccccc2)s1`, the Potency result was “inactive”. On the same count and under the same terms, with `Fc1ccccc1Cn1cnc(NC(=S)NCCc2ccccc2)n1` the entry was “inactive”; with `Cc1cccc(C(=O)NNC(=O)CSc2nnc(C(C)C)n2C)c1`, “inactive”.

On to `CN(C(=O)CC1C(=O)NCCN1Cc1ccc2ccccc2c1)C1CCOCC1` (stereo not drawn), for which the Potency result is “inactive”. Still for that read-out and setting: the value for `Cc1cc(C)c2nc(NC(=O)c3ccc4c(c3)OCO4)sc2c1` was 0.251 µM (active); that for `COc1ccc(-c2cc(=O)oc3cc(OC(C)C(=O)Nc4ccc(CN5CCOCC5)cc4)ccc23)cc1` (stereo not drawn) was “inactive”.

On to `O=S(=O)(NCc1ccccn1)c1ccc(Br)s1`, for which the Potency was 8.91 µM (active). On to `Cc1cc(C)cc(NC(=O)NC2CCCCCCC2)c1`, for which the Potency result was “inactive”. Same read-out and setting: with `COc1ccc(OC)c(C(O)c2nc3ccccc3n2C)c1` (stereo not drawn) the entry was “inactive”; with `Fc1cc(F)c2nc(N3CCOCC3)sc2c1`, “inactive”. As for `O=c1cc(Cl)c2ccccc2n1-c1ccccc1`, the Potency result is “inactive”. On the same count and under the same terms, the value for `Cc1nonc1NC(=O)c1ccccc1Br` was “inactive”.
